# Measured values as given in PubChem BioAssay AID1986 (Sanford-Burnham Center for Chemical Genomics, 2009).
# Hit rate of the full screen: of about 290,000 compounds, about 890 (0.31%) were called active. Cut-off read from the data, not from the text of the source: active = inhibition mostly above about 52% (no sharp cut-off); inactive = mostly below about 76%. Only a selection was taken, and actives are over-represented in it overall.
# Assay: cell-free HIV fusion peptide-binding blockers – biochemical, uHTS, fluorescence dequenching, primary screen (AID 1986)
# Conditions: 30 min, stronger effect = higher value
# [1] = measured here: repeat confirmation average inhibition, at 18.6 µM
Structure (SMILES),inhibition (at 20 µM),inhibition [1] [%]
Cc1ccc(C(=O)Nc2ccc(Oc3ccc(C(=O)O)c(C(=O)O)c3)cc2)cc1C,17.4% (inactive),
CCOc1cc(/C=N\Nc2ccc([N+](=O)[O-])cc2)ccc1OCC(=O)Nc1ccc(C)c(C)c1,88.4% (active),94.3
Cc1cc(C)c2nc(-c3cccnc3)cc(C(=O)Nc3ccc(S(=O)(=O)Nc4onc(C)c4C)cc3)c2c1,57% (active),
N#C/C(=C\c1ccc(-c2ccc(S(=O)(=O)N3CCOCC3)cc2)o1)C(=O)NC1CC1,5.1% (inactive),
O=C(NN1C(=O)/C(=C/C=C/c2ccccc2)SC1=S)c1ccncc1,16.6% (inactive),
CC(=O)Nc1cccc(NC(=O)c2ccc([N+](=O)[O-])cc2Cl)c1,3.5% (inactive),
COC(=O)c1nn(-c2ccccc2)c(Sc2ccc(OC)cc2)c1/C=N/O,2.7% (inactive),
CCN1CCN(Cc2c(O)ccc3c2O/C(=C\C=C\c2ccccc2)C3=O)CC1,53.7% (active),
COc1ccc(OC)c2[nH]c(=O)c(CCNC(=O)c3ccc(S(=O)(=O)N4CCCCC4)cc3)cc12,-1.4% (inactive),
Cc1ccc(S(=O)(=O)N(CC(=O)Nc2ccccc2C(=O)O)c2ccccc2)cc1,10.7% (inactive),
N#C/C(=C/c1ccc(N2CCOCC2)o1)C(=O)Nc1ccccc1,147% (inactive),
CCOC(=O)c1c(S(=O)(=O)Nc2ccccn2)c(C)n(C)c1C,2.8% (inactive),
N#C/C(=C\c1ccc(-c2nc3ccccc3s2)o1)C(N)=O,2.1% (inactive),
CCOCCCNc1nc2c(C)cccn2c(=O)c1/C=C1\SC(=S)N(C(C)CC)C1=O (configuration not stated),94.5% (active),
COc1cc(/C=C(\C#N)c2nc3ccccc3[nH]2)cc(OC)c1O,69.9% (active),
O=[N+]([O-])c1sccc1CS(=O)(=O)c1ccccc1,-1.5% (inactive),
CNc1ccc(Br)cc(C(=O)/C=C/c2cccc(Cl)c2Cl)c1=O,61.9% (inactive),4.3
Cn1cc(/C=C2\SC(=S)N(NC(=O)c3cccc(Cl)c3)C2=O)c2ccccc21,69.3% (active),
O=C1OC(c2cccs2)=N/C1=C/c1ccc(-c2cccc(C(=O)O)c2)o1,53% (inactive),13.5
NC(=O)N/N=C/c1c(Sc2nnnn2-c2ccccc2)nc2ccccn2c1=O,0% (inactive),
CC(=O)Nc1cccc(CNCc2cccc(NC(C)=O)c2)c1,-0.7% (inactive),
CCOC(=O)c1oc2ccccc2c1NC(=O)C1CCCCC1,2.3% (inactive),
CCC1(c2ccccc2)NC(=O)N(CC(=O)Nc2ccc(OC)nc2)C1=O (configuration not stated),116% (active),

Structure (SMILES),inhibition (at 20 µM),inhibition [1] [%]
Cc1ccc2c(c1)N(CCC(=O)NCCCOC(C)C)C(=O)C(C)O2 (configuration not stated),-1.1% (inactive),
O=C(/C=C/c1ccco1)Nc1cccc(C(=O)Nc2ccccc2C(=O)O)c1,58.9% (inactive),49.8
COc1ccccc1N1CCN(C(=O)CCc2ccc(S(=O)(=O)NCC(C)C)cc2)CC1,0.1% (inactive),
CCOc1ccc(C(=O)NC(=S)Nc2ccccn2)cc1[N+](=O)[O-],-0.9% (inactive),
CCc1ccc2[nH]c3nc(SCc4nnc(-c5ccc(C)cc5)o4)nnc3c2c1,1.4% (inactive),
CCOc1cc(/C=C2\C(=N)N3N=C(N4CCCCC4)SC3=NC2=O)ccc1OC(=O)c1ccco1,20.5% (inactive),
Cc1ccccc1CSc1n[nH]c(NS(=O)(=O)c2ccccc2)n1,-0.6% (inactive),
COc1cccc(NC(=O)N2CCC(NC(=O)C(Cc3ccccc3F)NC(C)=O)CC2)c1 (configuration not stated),-0.5% (inactive),
NCCCNc1ccc([N+](=O)[O-])cc1C(F)(F)F,0.6% (inactive),
O=C(O)c1ccc(/C=N/Nc2nnnn2-c2ccccc2)cc1,2.1% (inactive),
CC(=O)Nc1ccc(S(=O)(=O)/N=C2/NC(=O)/C(=C\c3ccco3)S2)cc1,41.2% (inactive),
Cc1ccc(C(=O)OCC(=O)N(C)C2CCS(=O)(=O)C2)cc1[N+](=O)[O-] (configuration not stated),-0.5% (inactive),
O=C(Nc1ccc2nc(-c3ccco3)c(-c3ccco3)nc2c1)N1CCCCCC1,55.6% (inactive),19.7
O=C1/C(=C\c2cc(Cl)c(O)c(Cl)c2)SC(=S)N1Cc1ccccc1,159% (inactive),
N#C/C(=C\c1ccc(C(=O)O)cc1)c1nc2sc3c(c2c(=O)[nH]1)CCCC3,103% (active),
COc1cc(/C=C(\C#N)c2nc3ccccc3[nH]2)cc(Br)c1OCc1ccccc1,6.5% (inactive),
COc1c(O)cc2oc(-c3ccc(O)c(O)c3)cc(=O)c2c1O,20.2% (inactive),
O=c1cc(O)c2sc(Nc3ccc(F)cc3)nc2[nH]1,23.5% (inactive),
CCC1(c2ccccc2)NC(=O)N(CC(=O)Nc2ccccc2N2CCCCC2)C1=O (configuration not stated),2.6% (inactive),
COc1ccccc1/C=C(/C(=O)NCCCn1ccnc1)c1ccccc1,0.9% (inactive),
O=[N+]([O-])c1ccc(/C=C/C2=NN(c3ccccc3)C(c3ccco3)C2)o1 (configuration not stated),18.7% (inactive),
COC(=O)C[n+]1cccc2ccccc21,78.3% (active),65.6
O=c1cc2oc3cc(O)c(O)cc3c(-c3ccccc3[N+](=O)[O-])c-2cc1O,34.3% (inactive),

Structure (SMILES),inhibition (at 20 µM),inhibition [1] [%]
CCOc1ccc(C(=O)Nc2ncccc2Cl)cc1,1.2% (inactive),
CCc1oc2ccccc2c1C(=O)CCN1CCCCC1,-3.9% (inactive),
CCN1CCc2c(sc(NC(=O)C3COc4ccccc4O3)c2C(N)=O)C1 (configuration not stated),-0.3% (inactive),
COc1ccc(Cc2noc(-c3ccccc3)n2)cc1OC,61.8% (active),
COc1ccc(N=C2NC(=O)/C(=C/c3ccco3)S2)cc1,9.7% (inactive),
Nc1ccc2nc3c(=O)n(C4CCCCC4)c(=O)[nH]c3nc2c1,146% (inactive),
CCOC(=O)c1cnc2c(ccc3ccccc32)c1NCCN(C)C,-0.1% (inactive),
COc1ccc(S(=O)(=O)Nc2cccc(S(=O)(=O)N3CCCCCC3)c2)cc1,2.5% (inactive),
O=C(NCCCCc1ccccc1)c1cccc([N+](=O)[O-])c1,0.7% (inactive),
O=C(CNC(=O)c1ccco1)OCC(=O)c1ccc([N+](=O)[O-])cc1,-0.7% (inactive),
Cn1cc(/C=C2\SC(=S)N(NC(=O)c3ccccc3)C2=O)c2ccccc21,122% (inactive),17.7
N#Cc1c(C(F)(F)F)cc(-c2ccccc2)nc1SCCN1CCOCC1,2.6% (inactive),
O=C(O)C(Cc1ccccc1)N1C(=O)/C(=C/C=C/c2ccco2)SC1=S (configuration not stated),69.2% (active),
N#C/C(=C\c1ccc(N2CCOCC2)o1)C(=O)N1CCOCC1,53.5% (active),83.9
CCOC(=O)COc1ccc(/C=C2/SC(=Nc3ccccc3)N(Cc3cccnc3)C2=O)cc1OC,-2.8% (inactive),
O=C(CSc1nnc(SCc2ccccc2)s1)N/N=C/C=C/c1ccco1,33.4% (inactive),
CC(=O)Nc1ccc(NC(=O)CC2Nc3cccc4cccc(c34)NC2=O)cc1 (configuration not stated),67.6% (inactive),-1.4
Cc1c(C(=O)Nc2ccccc2)cn2c(nc3ccccc32)c1C#N,3.1% (inactive),
CC1C/C(=C/c2ccco2)C(=O)/C(=C/c2ccco2)C1 (configuration not stated),61.3% (active),
Cc1nn(CC(=O)N2CCCC2)c(=O)c2nn(-c3ccccc3)c(C)c12,0.3% (inactive),
COc1ccc(Cc2noc(-c3ccc(OC)c(OC)c3)n2)cc1OC,0.9% (inactive),
CCOC(=O)c1cccc(NC(=O)CCn2nc(C)c(S(=O)(=O)N3CCCCC3)c2C)c1,-0.9% (inactive),
CN(C)c1cccc(NC(=O)c2cccc3ccccc23)c1,-1.2% (inactive),

Structure (SMILES),inhibition (at 20 µM),inhibition [1] [%]
CCCCCCCNC(=O)C1(CC2CC(c3ccc(Cl)cc3)=NO2)CCN(C(=O)OC(C)(C)C)CC1 (configuration not stated),0.6% (inactive),
COc1cc(/C=C(\C#N)C(=O)c2c[nH]c3ccccc23)cc(OC)c1O,62.6% (active),
O=C1c2ccccc2-c2onc3c(N4CCN(CCO)CC4)cc(N4CCN(C(=O)c5ccco5)CC4)c1c23,5.9% (inactive),
CCOc1cc(/C=C2\C(=O)ON=C2c2ccccc2)cc(Br)c1O,69.6% (active),108
Cn1cnnc1SCC(=O)Nc1ccc(Cl)cc1,1.9% (inactive),
O=C(COC(=O)c1ccc(S(=O)(=O)N2CCOCC2)cc1)NC1CCCC1,0.3% (inactive),
Cc1ccc(S(=O)(=O)/N=C2/NC(=O)/C(=C/c3ccccn3)S2)cc1,13% (inactive),
CCN1CCc2c(sc(NC(=S)NC(=O)c3ccccc3)c2C#N)C1,26.3% (inactive),
O=c1oc2c(O)c(O)cc3c(=O)oc4c(O)c(O)cc1c4c23,54.2% (active),
O=C(CSc1nnc(SCc2ccccc2)s1)N/N=C/C=C\c1ccco1,51.3% (active),
Cc1ccc(CNS(=O)(=O)c2ccc(F)c(F)c2)n1C,-1.8% (inactive),
CCN1CCN(c2cc(N3CCN(C(=O)c4ccco4)CC3)c3c4c(onc24)-c2ccccc2C3=O)CC1,10.6% (inactive),
COc1cc(C(=O)NS(=O)(=O)c2ccccc2C)ccc1Cc1cn(C)c2ccc(NC(=O)OC3CCCC3)cc12,55.9% (active),
CC1=C(C(=O)OCC2CCCO2)C(c2coc3ccc(Cl)cc3c2=O)C2=C(CCCC2=O)N1 (configuration not stated),-0.8% (inactive),
O=C1N=C(N2CCCC2C(=O)O)S/C1=C\c1ccco1 (configuration not stated),52.2% (active),
O=C(/C=C/c1ccco1)Nc1ccccn1,33.3% (inactive),
CC1=NN(c2ccc(C)cc2C)C(=O)C1C(c1ccccc1O)C1C(=O)N(c2ccc(C)cc2C)N=C1C (configuration not stated),3.7% (inactive),
Cc1cccn2c(=O)c3cc(C(=O)NCCCOC(C)C)sc3nc12,1% (inactive),
CN(C)c1ccc(/C=C2\N=C(C(C)(C)C)OC2=O)cc1,28.5% (inactive),
CC(=O)NN1C(=O)c2ccccc2NC1c1ccc(N(C)C)cc1 (configuration not stated),-0.9% (inactive),
CC(=O)c1ccc2c(c1)C1C=CCC1C(C(=O)O)N2 (configuration not stated),58.7% (inactive),17.4
Nc1ccc(Cc2ccc(N)c(C(=O)O)c2)cc1C(=O)O,5.8% (inactive),
